Records with an inconclusive call do not appear. Entries that show only a call come without a potency. Active and inactive are the calls of the source. Calls follow the shape of the dose curve; as a rule, active = well fitted inhibition curve with a large enough effect; inconclusive = small, poorly fitted or top-dose-only effect; inactive = flat fitted curve, though single readings scatter.
Potency is read from the fitted curve at half-maximal effect.

The subject of this test is CP203. As to the kind of experiment: qHTS profiling for inhibitors of Plasmodium falciparum proliferation (AID 504749). Also: nearly all actives have a fitted effect of over 60% in size. The following applies: P. falciparum in erythrocytes, SYBR Green DNA, 72 h; series mostly up to 28.7 µM. The gist of the method: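 Each compound contacts P. falciparum-infected red blood cells for 72 h at 37 C; lysis buffer (Tris, EDTA, saponin, Triton X, SYBR Green I) is added and fluorescence measured next morning; values normalized to controls.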
Background: Quantitative high-throughput screening tests each substance at several concentrations.
Turning to `CN(C)c1ccc(C(=C2C=CC(=[N+](C)C)C=C2)c2ccccc2)cc1`, the Potency is 10.7 µM (active).
For the molecule `O=C(OCc1ccccc1)c1ccccc1`, the Potency entry was “inactive”.
In the case of `O=C(/C=C/c1ccccc1)NCCO`, the Potency entry was “inactive”.
The entry for `O=C1CN(/N=C/c2ccc(-c3ccc([N+](=O)[O-])cc3)o2)C(=O)N1` is “inactive”.
To `CCCCCCCCCCCCCCCCCC(=O)O` belongs “inactive”; to `O=C(O)c1cc(O)c(O)c(O)c1`, “inactive”.
The entry for `C[S+](CC[C@H](N)C(=O)O)C[C@H]1O[C@@H](n2cnc3c(N)ncnc32)[C@H](O)[C@@H]1O` (stereo partly specified) is “inactive”.
In the case of `CN1[C@@H](CC(=O)c2ccccc2)CCC[C@H]1C[C@H](O)c1ccccc1`, the Potency result is “inactive”.
Consider `CCOC(=O)c1ccccc1O`, for which the Potency entry was “inactive”.
To `COc1cc(/C=C/C(=O)N2CCN(CC(=O)N3CCCC3)CC2)cc(OC)c1OC` belongs “inactive”; to `Nc1cc(-c2ccncc2)c[nH]c1=O`, “inactive”; to `O=C(O)c1ccccc1Nc1cccc(C(F)(F)F)c1`, “inactive”.
The entry for `CCCC(=O)OC[C@@H](OC(=O)CCC)[C@@H](OC(=O)CCC)[C@H](Cn1c2nc(=O)[nH]c(=O)c-2nc2cc(C)c(C)cc21)OC(=O)CCC` is “inactive”; for `c1ccc2sc(SN3CCOCC3)nc2c1` it is “inactive”.
The entry for `Cc1nc2ccccc2n1Cc1ccc(Cl)cc1` is “inactive”; for `Clc1ccccc1-c1nc(-c2ccncc2)no1` it is “inactive”; for `CCOc1ccc2nc(S(N)(=O)=O)sc2c1` it is “inactive”.
In the case of `O=C(O)/C=C/C(O)c1ccc(Cl)cc1` (stereo unspecified), the Potency entry is “inactive”.
To `Oc1c(Br)cc(Br)c2cccnc12` belongs “inactive”; to `Cc1ccc(C(=O)c2ccc(CC(=O)O)n2C)cc1`, “inactive”.
The entry for `O=C(CCN1CCN(CCO)CC1)N1c2ccccc2Sc2ccc(C(F)(F)F)cc21` is “inactive”.

The values above are taken from PubChem BioAssay (NCATS).
